A short description of experiment [1]: anti-His antibody binders, primary screen, artefact control for SMM control protein annotation, biochemical, small-molecule microarray, 635 nm fluorescence (AID 1128).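 Also: score merges feature fluorescence with signal-to-noise for each printed compound spot.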 The settings on record: anti-His Alexa647 antibody binding, higher = more signal.
Experiment [2] relates to Human papillomavirus type 1a E7 protein (residues 1-88). Put plainly: HPV1a E7 small-molecule binders, primary screen, biochemical, small-molecule microarray, residues 1-88, 635 nm (AID 1129). The settings on record: small-molecule microarray binding, fluorescence 635 nm; higher = more signal.
The target of experiment [3] is Focal adhesion kinase 1 (Homo sapiens) (UniProt Q05397). Nature of the experiment: small-molecule microarray binders of FAK, primary screen, biochemical, 635/667 nm fluorescence, BSA, DTT (AID 1130).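 Also: composite of spot emission at 667 nm and signal to noise over triplicate slides.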 Particulars: PTK2 binding, 635 nm fluorescence, higher = more signal.
Focal adhesion kinase 1 (Homo sapiens), sequence (Q05397 whole entry, looked up): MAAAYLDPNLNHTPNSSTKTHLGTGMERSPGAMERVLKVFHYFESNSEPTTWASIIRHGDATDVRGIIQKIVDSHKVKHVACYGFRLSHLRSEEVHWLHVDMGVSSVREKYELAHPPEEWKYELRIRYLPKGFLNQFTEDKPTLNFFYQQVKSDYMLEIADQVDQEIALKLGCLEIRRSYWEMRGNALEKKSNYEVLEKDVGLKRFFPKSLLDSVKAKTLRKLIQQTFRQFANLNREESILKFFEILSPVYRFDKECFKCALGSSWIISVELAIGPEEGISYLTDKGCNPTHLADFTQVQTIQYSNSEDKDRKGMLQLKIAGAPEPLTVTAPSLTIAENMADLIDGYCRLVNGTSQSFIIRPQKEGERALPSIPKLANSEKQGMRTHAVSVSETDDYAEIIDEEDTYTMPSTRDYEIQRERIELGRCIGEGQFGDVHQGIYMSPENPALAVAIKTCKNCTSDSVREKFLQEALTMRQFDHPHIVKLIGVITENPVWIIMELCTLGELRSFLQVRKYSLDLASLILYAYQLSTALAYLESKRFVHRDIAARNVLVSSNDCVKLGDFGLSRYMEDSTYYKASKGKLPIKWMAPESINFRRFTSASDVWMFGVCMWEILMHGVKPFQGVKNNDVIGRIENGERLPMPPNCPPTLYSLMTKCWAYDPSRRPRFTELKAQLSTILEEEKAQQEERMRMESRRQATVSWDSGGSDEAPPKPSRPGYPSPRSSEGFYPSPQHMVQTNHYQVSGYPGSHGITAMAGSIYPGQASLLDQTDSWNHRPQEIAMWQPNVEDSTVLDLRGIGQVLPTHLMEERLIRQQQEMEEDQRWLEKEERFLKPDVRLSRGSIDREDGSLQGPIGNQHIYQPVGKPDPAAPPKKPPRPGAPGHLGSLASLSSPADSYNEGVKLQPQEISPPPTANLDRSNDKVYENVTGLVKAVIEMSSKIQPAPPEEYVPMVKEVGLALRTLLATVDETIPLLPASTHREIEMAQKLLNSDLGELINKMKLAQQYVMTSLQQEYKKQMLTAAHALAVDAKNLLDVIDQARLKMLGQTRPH
Experiment [4] has as its system Fibrinogen (Alexa647-labelled). Put plainly: fibrinogen binders on compound microarrays, profiling panel, artefact control for SMM control-protein annotation, biochemical, small-molecule microarray, 635/667 nm fluorescence (AID 1131).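 Also: z-score merges 667 nm fluorescence with per-spot signal-to-noise over triplicate slides.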 Particulars: fibrinogen-A647 binding fluorescence, higher = more signal.
Experiment [5] deals with Follistatin (Homo sapiens) (UniProt P19883). Put plainly: follistatin binders on small-molecule microarrays, primary screen, biochemical, small-molecule microarray, 635/667 nm fluorescence (AID 1132). The settings on record: FST binding, 635 nm fluorescence, higher = more signal.
Follistatin (Homo sapiens), sequence (P19883 whole entry, looked up): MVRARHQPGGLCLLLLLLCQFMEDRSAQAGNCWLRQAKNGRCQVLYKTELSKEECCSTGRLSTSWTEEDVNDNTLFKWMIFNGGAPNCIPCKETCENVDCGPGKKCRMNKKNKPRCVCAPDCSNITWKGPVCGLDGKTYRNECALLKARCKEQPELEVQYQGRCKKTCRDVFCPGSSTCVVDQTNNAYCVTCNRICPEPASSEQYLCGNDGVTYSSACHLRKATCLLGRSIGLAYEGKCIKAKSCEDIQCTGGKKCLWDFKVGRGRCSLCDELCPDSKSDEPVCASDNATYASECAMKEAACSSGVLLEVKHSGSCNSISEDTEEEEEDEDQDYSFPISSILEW
For experiment [6], the target named is Fibroblast growth factor 2 (Homo sapiens) (UniProt P09038). Put plainly: FGF2 binders on small-molecule microarrays, primary screen, biochemical, small-molecule microarray, 635/667 nm fluorescence (AID 1133). Particulars: small-molecule microarray binding, FGF2, fluorescence 635/667; higher = more signal.
Fibroblast growth factor 2 (Homo sapiens), sequence (P09038 whole entry, looked up): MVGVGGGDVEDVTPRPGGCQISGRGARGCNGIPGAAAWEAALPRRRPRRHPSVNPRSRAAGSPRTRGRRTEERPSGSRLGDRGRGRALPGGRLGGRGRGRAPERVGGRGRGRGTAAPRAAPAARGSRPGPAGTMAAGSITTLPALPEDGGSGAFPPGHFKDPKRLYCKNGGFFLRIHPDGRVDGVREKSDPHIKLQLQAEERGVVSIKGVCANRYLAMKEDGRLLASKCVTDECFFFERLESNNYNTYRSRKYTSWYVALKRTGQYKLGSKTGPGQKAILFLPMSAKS
The nature of experiment [7]: mitochondrial membrane potential change in A549 cells, profiling panel, cell-based, JC-1 fluorescence, basal, 24 h, 100 nL (AID 1138).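 Also: A549 lung adenocarcinoma cells under basal conditions with no added stimulus; test concentration not given here.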 Particulars: higher = more signal.
Another experiment deals with Lefty1. Put plainly: Lefty1 binders on small-molecule microarrays, primary screen, biochemical, small-molecule microarray, 635/667 nm fluorescence (AID 1139). The settings on record: small-molecule microarray binding, fluorescence 635/667; higher = more signal.
Experiment [8] relates to wheat germ agglutinin (Triticum aestivum), Alexa647-labelled. Nature of the experiment: wheat germ agglutinin binders on compound microarrays, profiling panel, artefact control for SMM control-protein annotation, biochemical, small-molecule microarray, 635/667 nm fluorescence (AID 1140).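 Also: score merges 667 nm feature emission with signal to noise over triplicate slides.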 The settings on record: WGA-A647 binding, 635 nm fluorescence, higher = more signal.
The target in experiment [9] is Luciferin 4-monooxygenase (Photinus pyralis) (UniProt P08659). Nature of the experiment: firefly luciferase enzyme inhibitors, primary screen, biochemical, luminescence, purified enzyme, 2006 set (AID 1141).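 Also: cell-free assay with purified firefly luciferase at 100 ng per well in PBS; test concentration not given here.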 The settings on record: SteadyGlo luminescence, 30 min, higher = more signal, called active from +8 up or from −8 down.
Luciferin 4-monooxygenase (Photinus pyralis), sequence (P08659 whole entry, looked up): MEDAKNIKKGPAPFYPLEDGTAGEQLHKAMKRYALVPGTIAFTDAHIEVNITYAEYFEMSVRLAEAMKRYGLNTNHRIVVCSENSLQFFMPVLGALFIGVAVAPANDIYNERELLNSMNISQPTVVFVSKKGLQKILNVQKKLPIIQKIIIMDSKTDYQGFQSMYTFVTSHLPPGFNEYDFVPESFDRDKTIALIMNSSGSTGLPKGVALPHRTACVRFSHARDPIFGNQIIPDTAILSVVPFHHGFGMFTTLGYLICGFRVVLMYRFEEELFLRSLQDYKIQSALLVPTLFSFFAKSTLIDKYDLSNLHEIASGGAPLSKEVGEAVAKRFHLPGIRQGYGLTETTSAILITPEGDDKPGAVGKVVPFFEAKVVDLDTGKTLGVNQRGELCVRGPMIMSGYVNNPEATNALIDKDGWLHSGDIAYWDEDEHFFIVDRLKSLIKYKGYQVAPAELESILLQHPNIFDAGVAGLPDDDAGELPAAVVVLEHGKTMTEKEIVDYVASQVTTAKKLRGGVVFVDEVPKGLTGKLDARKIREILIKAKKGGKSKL
In experiment [10] the test system is Wnt5a (protein binding on small-molecule microarray). Put plainly: Wnt5a binders on small-molecule microarray, primary screen, biophysical, 635/667 nm fluorescence (AID 1142).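 Also: fluorescence read at 667 nm with signal to noise per printed feature.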 The settings on record: 635 nm fluorescence, higher = more signal.
Experiment [11] in a line: cell viability in Huh7 cells, primary screen, cytotoxicity control for HCV replication inhibitor project, CellTiter-Glo luminescence, basal, 48 h (AID 1143).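 Also: Huh7 hepatoma cells carrying a hepatitis C replication reporter with no stimulus; test concentration not given here.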 Particulars: Huh7 HCV replicon, higher = more signal, called active from +8 up or from −8 down.
Experiment [12] can be described thus: P. aeruginosa biofilm formation inhibitors, primary screen, PAO1 strain, BacTiter-Glo luminescence, LB-PBS (AID 1144). Particulars: 12 h, higher = more signal.
The nature of experiment [13]: CREB reporter modulators without forskolin, primary screen, cell-based, PC12, CRE-LacZ reporter, unstimulated (AID 1145). Particulars: no forskolin, luminescence, 4.5 h, higher = more signal, called active from +8 up or from −8 down.
Experiment [14] in a line: CREB reporter modulators under forskolin, primary screen, cell-based, PC12, CRE-LacZ reporter, forskolin-stimulated (AID 1146).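 Also: PC12 cells with 6xCRE LacZ reporter stimulated by forskolin 10 µM; beta-galactosidase reporter signal reflecting CREB driven transcription.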 The settings on record: luminescence, 4.5 h, higher = more signal, called active from +8 up or from −8 down.
Experiment [15] deals with Streptavidin (Streptomyces avidinii) (UniProt P22629). Nature of the experiment: streptavidin binders on small-molecule microarray, primary screen, artefact control for SMM compound annotation, biophysical, 635/667 nm fluorescence (AID 1147).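 Also: signal reflects streptavidin binding to arrayed compounds as a control protein.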 Particulars: streptavidin binding, higher = more signal.
Streptavidin (Streptomyces avidinii), sequence (P22629 whole entry, looked up): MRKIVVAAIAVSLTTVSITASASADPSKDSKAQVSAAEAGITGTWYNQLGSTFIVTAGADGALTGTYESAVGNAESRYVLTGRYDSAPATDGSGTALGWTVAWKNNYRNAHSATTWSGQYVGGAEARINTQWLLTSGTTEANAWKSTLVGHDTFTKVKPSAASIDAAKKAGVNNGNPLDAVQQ
Experiment [16] can be described thus: small-molecule binders of probe aInhba, primary screen, biochemical, small-molecule microarray, 635/667 nm fluorescence (AID 1148).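 Also: score merges 667nm spot fluorescence with signal-to-noise for antibody binding to printed compounds.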 Particulars: higher = more signal.
The target in experiment [17] is Torsin-1A (Homo sapiens) (UniProt O14656). Put plainly: torsin A binders from cell lysate, primary screen, small-molecule microarray, wild-type, 635/667 nm (AID 1149). The settings on record: COS7 hTOR1A-WT lysate, 635 nm fluorescence, higher = more signal.
Torsin-1A (Homo sapiens), sequence (O14656 whole entry, looked up): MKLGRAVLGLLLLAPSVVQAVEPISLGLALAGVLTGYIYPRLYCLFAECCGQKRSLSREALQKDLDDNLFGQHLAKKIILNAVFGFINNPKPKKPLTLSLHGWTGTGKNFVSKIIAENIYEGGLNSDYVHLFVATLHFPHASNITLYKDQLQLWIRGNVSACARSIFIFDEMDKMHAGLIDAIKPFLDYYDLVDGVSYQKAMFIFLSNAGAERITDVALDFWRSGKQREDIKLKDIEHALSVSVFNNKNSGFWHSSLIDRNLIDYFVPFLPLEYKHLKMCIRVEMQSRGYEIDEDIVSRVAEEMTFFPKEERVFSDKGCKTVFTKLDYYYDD
The target is the same in experiment [18]. Nature of the experiment: small-molecule binders of mutant TOR1A in lysate, primary screen, cell lysate, small-molecule microarray, COS7 lysate, 635/667 nm fluorescence (AID 1150).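 Also: score pools 667 nm emission and signal to noise measuring lysate protein binding.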 The settings on record: COS7 hTOR1A mutant lysate, 635 nm fluorescence, higher = more signal.
Experiment [19] has as its system Sonic hedgehog protein (Shh). Nature of the experiment: small-molecule binders of Shh protein, primary screen, biochemical, small-molecule microarray, 635/667 nm fluorescence (AID 1151).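 Also: Shh protein binding to compounds spotted on small-molecule microarray slides; score combines spot fluorescence intensity with signal-to-noise across triplicate slides.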 Particulars: small-molecule microarray binding, 635 nm fluorescence; higher = more signal.

Calls of active or inactive are those of the source. Unless noted, no rule for the calls is given here.

As to `CCCCN1CC=CC23O[C@@H]4/C=C\CCCOC(=O)C4[C@H]2C(=O)N(C(C)CO)[C@@H]3C1=O` (stereo not given in full), the composite z-score was -1.02 in [1]; -0.582 in experiment [2]; -0.56 in [3]; 0.347 in experiment [4]; -0.446 in experiment [5]; -0.38 in experiment [6]. Also, the composite z-score in the experiment on Lefty1 was -0.291; in [8] it was -0.362; in experiment [10], -0.286; in [15], -0.559; in experiment [16], -0.05; with Torsin-1A (Homo sapiens) [17], -0.534. Also, the composite z-score in the experiment with Torsin-1A (Homo sapiens) [18] was -0.804; in experiment [19], 0.732. Also, the z-score is 0.532 in experiment [7]; -0.315 (inactive) in [9]; 0.33 (inactive) in experiment [11]; -1.35 (inactive) in [12]; -0.907 (inactive) in experiment [13]; -0.679 (inactive) in [14].

In the case of `NC(=O)[C@]1(Cc2ccccc2)N=C(c2ccc(OCCCO)cc2)O[C@@H]1c1ccccc1`, the composite z-score was 1.15 in [1]; 1.12 in experiment [2]; 0.246 in experiment [3]; 0.977 in experiment [4]; 0.368 in experiment [5]; -0.555 in [6]. For the same compound, the composite z-score with Lefty1 was -0.524; in [8], 1.05; in experiment [10], 0.0788; in experiment [15] it was 0.452; in [16] it was 0.0872; with Torsin-1A (Homo sapiens) [17], -0.783. Moreover, the values for the composite z-score (with Torsin-1A (Homo sapiens) [18]; in experiment [19]) were -0.0179 and -0.955, respectively. For the same compound, the z-score in experiment [7] is -1.04; in [9] it was -0.354 (inactive); in experiment [11], -2.3 (inactive); in experiment [12], -0.783 (inactive); in experiment [13], 5.59 (inactive); in experiment [14], 1.49 (inactive).

Turning to `CCCCC(=O)N(Cc1ccccc1F)[C@@H]1CC(C(=O)NCCO)=C[C@H](Oc2c(I)cc(CO)cc2OC)[C@H]1O`, the composite z-score is 1.28 in experiment [1]; 1.25 in experiment [2]; 1.38 in experiment [3]; 0.96 in [4]; 1.51 in experiment [5]; 2.04 in experiment [6]. Moreover, the composite z-score in the experiment on Lefty1 was 1.58; in experiment [8] it was 0.736; in [10] it was 1.91; in experiment [15], -0.291; in [16] it was 0.0541; with Torsin-1A (Homo sapiens) [17], 1.68. Besides, the figures for the composite z-score (in the experiment with Torsin-1A (Homo sapiens) [18]; in [19]) were 0.769 and 2.45, respectively. The z-score in [7] is -1.47; in experiment [9] it was 1.57 (inactive); in experiment [11] it was -2.1 (inactive); in experiment [12], -0.43 (inactive); in experiment [13], 0.673 (inactive); in [14], 0.377 (inactive).

As for `C=CC[C@@]1(C(=O)NCc2ccccc2)N=C(c2ccc(OCCCO)cc2)O[C@@H]1c1ccccc1CN=[N+]=[N-]`, the composite z-score in [1] was 1.8; in experiment [2] it was 1.22; in experiment [3] it was 1.06; in experiment [4], 0.995; in experiment [5], 1.29; in experiment [6], -0.204. Moreover, the composite z-score is -0.0518 in the experiment with Lefty1; 0.888 in experiment [8]; 0.521 in [10]; 0.579 in experiment [15]; 0.122 in [16]; -0.805 with Torsin-1A (Homo sapiens) [17]. Also, the composite z-score with Torsin-1A (Homo sapiens) [18] was 0.287; in experiment [19] it was -0.629. The z-score in experiment [7] is 0.903; in experiment [9] it was -0.876 (inactive); in [11], -3.66 (inactive); in experiment [12], -0.315 (inactive); in experiment [13] it was 3.13 (inactive); in experiment [14] it was 2.93 (inactive).

As for `C=C(C(=O)CC[C@@H](OC(=O)c1cccnc1)c1ccc(CO)o1)C(C)C`, the composite z-score in [1] was -0.403; in experiment [2], 0.799; in experiment [3], 0.113; in experiment [4] it was 0.82; in experiment [5], 1.26; in [6] it was 1.1. Moreover, the composite z-score in the experiment with Lefty1 came out at 1.56; in [8], 0.187; in experiment [10], 0.27; in [15], 0.156; in experiment [16], 0.209; with Torsin-1A (Homo sapiens) [17] it was 0.787. Moreover, the composite z-score in the experiment with Torsin-1A (Homo sapiens) [18] is 0.584; in [19], 1.75. Moreover, the z-score in experiment [7] is 0.288; in experiment [9], -1.96 (inactive); in experiment [11], 0.184 (inactive); in experiment [12] it was 0.228 (inactive); in experiment [13], 0.48 (inactive); in experiment [14], -0.135 (inactive).
